# Results reported in PubChem BioAssay (EPA / NIEHS).
# Records with an inconclusive call do not appear. Calls of active or inactive are those of the source. The calls were made as follows: active = hit-call score of the fitted dose curve at least 0.9, where 1 is the maximum; inconclusive = response in the unintended direction; inactive = score below 0.9.
# Read-out: HMG-CoA synthase (HMGCS2), HMGCS2 (gene 3158)
# Test: CLD_HMGCS2_48hr: CellzDirect (CLD) Gene Expression Assay for HMG-CoA synthase (HMGCS2) at 48 hours (AID 2283711)
# Experimental: CLD_48hr is a cell-based, multiplexed-readout assay that uses hepatocyte, a human liver primary cell, with measurements taken at 48 hours after chemical dosing in a 96-well plate.CLD_HMGCS2_48hr is one of 16 assay component(s) measured or calculated from the CLD_48hr assay. It is designed to make measurements of mRNA induction, a form of inducible reporter, as detected with chemiluminescence signals by Quantitative Nuclease Protection Assay (qNPA) technology.Data from the assay component CLD_HMGCS2_48hr was analyzed at the endpoint, CLD_HMGCS2_48hr, in the positive analysis fitting direction relative to DMSO as the negative control and baseline of activity. Using a type of inducible reporter, gain-of-signal activity can be used to understand changes in the reporter gene as they relate to the gene HMGCS2. Furthermore, this assay endpoint can be referred to as a primary readout. To generalize the intended target to other relatable targets, this assay endpoint is annotated to the lyase intended target family, where subfamily is HMG-CoA synthase.
# Human hepatocyte cultures were treated daily for two consecutive days with fresh dosing solutions containing appropriate concentrations of the 320 ToxCast chemicals (chemical identities were blinded to CellzDirect and other ToxCast collaborators), vehicle control (0.2% DMSO), and positive control inducers as summarized in Table 1. Due to the large number of treatment groups and chemicals examined, the ToxCast chemicals were divided into two groups (spanning two independent cultures of hepatocytes from separate donor preparations (Hu778: ToxCast plates 1 and 2; Hu776: ToxCast plates 3 and 4). Each preparation of human hepatocyte cultures was treated with respective vehicle control, medium only control, set of six positive controls/reference chemicals for the five hepatic receptor pathways, and a subset of eight of the ToxCast chemicals (indoxacarb, pyrithiobac-sodium, norflurazon, cyhalofop-butyl, methomyl, thiram, acetochlor, and propiconazole). These replicate data, coupled with internal replicates designed within the blinded ToxCast chemical library, provided additional data to evaluate interindividual differences between hepatocyte preparations and their potential impact on chemical profiles.Cell morphology and integrity were evaluated using phase-contrast microscopy as an indicator of hepatocyte cell health (Tyson & Green, 1987). Cultures for each treatment group (i.e., media, vehicle [0.2% DMSO], positive control inducers [multiple concentrations], and the ToxCast chemicals [multiple concentrations]) were observed and cell morphology was assessed relative to vehicle control cultures at each harvest time point (0, 6, 24, or 48 h). […] Images were evaluated at the conclusion of the study to assess changes in cell integrity and account for the effects of chemical exposure on uncharacteristic changes in concentration-dependent gene expression profiles. The results from these determinations of apparent cytotoxicity were annotated (yes/no) alongside the corresponding qNPA data for reference.At the conclusion of each treatment period, hepatocyte cultures (96-well) were washed with 1 volume of HBSS, lysed by addition of 25 ul ArrayPlate lysis buffer (HTG, Tucson, AZ), and 70 ul/well of Denaturation Oil, denatured by incubation at 95C for 10 min, and frozen at approximately -70C until analysis by nuclease protection assay (qNPA) (Roberts et al., 2007). For qNPA analysis, cell lysates were thawed at 50C for approximately 30 min, qNPA probes were added, and samples were incubated at 95C for 10 min to begin the detection process by denaturing the target RNA, dissociating the duplexes and secondary structure hybridization. At the conclusion of the hybridization period, S1 nuclease reagent was added to each sample to digest all nonprotected nucleotides at 50C for 60-90 min. […]
SMILES,outcome,AC50
CC(C)(C)[C@@H](O)[C@@H](Cc1ccc(Cl)cc1)n1cncn1,inactive,
CCCN(CCC)C(=O)SCC,inactive,
CCC(C)OC(=O)N1CCCCC1CCO (centres undefined),inactive,
O=C(O)C1(C(=O)Nc2ccc(Cl)cc2Cl)CC1,inactive,
CCOC(=O)[C@H](C)Oc1ccc(Oc2nc3ccc(Cl)cc3o2)cc1,inactive,
Oc1ccc(C(c2ccc(O)cc2)C(Cl)(Cl)Cl)cc1,inactive,
CCSC(=O)N(CC(C)C)CC(C)C,inactive,
CCC(O)=C1C(=O)CC(C(=O)O)CC1=O (centres undefined),inactive,
Cc1nn(C)c(Oc2ccccc2)c1C=NOCc1ccc(C(=O)OC(C)(C)C)cc1,inactive,
CCCOC(=O)c1ccc(C(=O)OCCC)nc1,,269 nM (active)
CCCCOC(=O)[C@@H](C)Oc1ccc(Oc2ccc(C(F)(F)F)cn2)cc1,inactive,
COC(=O)c1c(Cl)nn(C)c1S(=O)(=O)NC(=O)Nc1nc(OC)cc(OC)n1,inactive,
CCOC(=O)C(C)Oc1ccc(Oc2nc3ccc(Cl)cc3o2)cc1 (centres undefined),inactive,
COc1nc(C)nc(NC(=O)NS(=O)(=O)c2ccccc2OCCCl)n1,inactive,
CCCCCCC(C)OC(=O)COc1nc(F)c(Cl)c(N)c1Cl (centres undefined),inactive,
CCOC(=O)C(C)Oc1ccc(Oc2cnc3cc(Cl)ccc3n2)cc1 (centres undefined),,6860 nM (active)
COC(=O)c1ccccc1C(=O)O,inactive,
COC(=O)c1cccc(C)c1S(=O)(=O)NC(=O)Nc1nc(OCC(F)(F)F)nc(N(C)C)n1,inactive,
CCCOC(=O)NCCCN(C)C,inactive,
C#CCOC(=O)[C@@H](C)Oc1ccc(Oc2ncc(Cl)cc2F)cc1,inactive,
CSC(=O)c1cccc2nnsc12,inactive,
c1ccc2[nH]c(-c3cscn3)nc2c1,inactive,
COc1c(Cl)ccc(Cl)c1C(=O)O,,7.07 nM (active)
CCCCOC(=O)C(C)Oc1ccc(Oc2ccc(C(F)(F)F)cn2)cc1 (centres undefined),,263 nM (active)
OB(O)O,inactive,
CCCCC(CC)COC(=O)c1ccccc1C(=O)O (centres undefined),inactive,
COC(=O)c1ccccc1S(=O)(=O)NC(=O)Nc1nc(OC(F)F)cc(OC(F)F)n1,inactive,
c1ccc(Nc2ccccc2)cc1,inactive,
CCCCOCCOCCOCc1cc2c(cc1CCC)OCO2,inactive,
